An excerpt weighted towards active compounds, which were near 10% of everything screened.
G9a inh: blocks human histone lysine methyltransferase G9a; Potency, µM (highest dose often 102 µM), inactives show at the highest dose activity, negative = inhibition, most hits filed as inhibitors; Q96KQ7; G9a H3K9 monomethylation, AlphaScreen, 2 h; AID 504332; 350,000 tested, 8.8% active; note: potency is the fitted concentration of half-maximal effect; nearly all actives have a fitted effect of over 75% in size
Target sequence (Q96KQ7 913-1193 limits assumed): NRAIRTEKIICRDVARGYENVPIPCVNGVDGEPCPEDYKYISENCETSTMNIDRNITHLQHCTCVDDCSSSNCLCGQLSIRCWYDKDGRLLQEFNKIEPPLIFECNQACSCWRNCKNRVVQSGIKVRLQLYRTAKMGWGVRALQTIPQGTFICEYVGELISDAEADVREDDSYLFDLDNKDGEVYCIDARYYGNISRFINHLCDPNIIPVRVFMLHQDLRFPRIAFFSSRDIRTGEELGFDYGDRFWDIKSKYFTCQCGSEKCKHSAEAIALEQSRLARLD
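Quantitative HTS format: methyltransferase activity on a biotin-tagged H3K9 peptide is measured by AlphaScreen, using a rabbit anti-monomethyl-H3K9 antibody with streptavidin donor and anti-IgG acceptor beads. Final levels are 20 nM enzyme, 500 nM peptide, 20 uM SAM; 2 h RT.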
VDR inh: inhibitors of human vitamin D receptor; VDR-SRC2-3 peptide fluorescence polarization, 2 h; 400,000 tested, 0.93% active; Potency, µM, for the others: max response, negative = inhibition, usual class: inhibitors; P11473; note: potency is the fitted concentration of half-maximal effect
Target sequence (P11473 whole entry, looked up): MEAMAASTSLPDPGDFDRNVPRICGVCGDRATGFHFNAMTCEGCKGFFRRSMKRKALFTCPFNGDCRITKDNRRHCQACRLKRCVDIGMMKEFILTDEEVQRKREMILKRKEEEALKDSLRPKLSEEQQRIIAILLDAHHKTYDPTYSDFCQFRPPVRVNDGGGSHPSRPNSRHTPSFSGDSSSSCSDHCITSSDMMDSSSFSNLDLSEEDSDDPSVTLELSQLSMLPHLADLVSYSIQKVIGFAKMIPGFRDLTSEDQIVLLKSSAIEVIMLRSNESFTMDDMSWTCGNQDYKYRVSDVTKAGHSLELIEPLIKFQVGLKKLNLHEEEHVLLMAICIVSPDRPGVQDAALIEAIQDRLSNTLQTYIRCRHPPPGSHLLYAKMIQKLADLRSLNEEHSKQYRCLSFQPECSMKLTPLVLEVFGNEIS
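The screen uses fluorescence polarization to detect compounds that interfere with recruitment of the SRC2-3 coactivator peptide to VDR; plates are read after 2 h at room temperature.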
PLK1 PBD inh: inhibitors of human PLK1 polo-box domain binding; P53350; 360,000 tested, 2.8% active; Potency, µM, for inactives: max response, negative = inhibition, hits mostly inhibitors; Plk1 PBD binding of FITC phosphopeptide, fluorescence polarization; note: potency is the fitted concentration of half-maximal effect; series mostly up to about 57 µM; nearly all actives have a fitted effect of over 65% in size
MmCpn inh: blocks the Methanococcus maripaludis chaperonin Mm-Cpn. purified Mm-Cpn ATPase, ADP Transcreener TR-FRET. Potency, µM (doses to about 76.9 µM), for the others: at the top dose activity, negative = inhibition, most hits filed as inhibitors. 330,000 tested, 0.031% active. AID 504842; note: potency is the fitted concentration of half-maximal effect; nearly all actives have a fitted effect of over 80% in size
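ATP (10 uM final) was added to archaeal chaperonin (25 nM final) after 10 min exposure to test compound at 37°C; after 30 min further incubation, ADP was detected by competitive TR-FRET.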
Sfp inh: Sfp phosphopantetheinyl transferase inhibition | Potency, µM, for the others: largest response in the series, negative = inhibition, actives largely listed as inhibitors | Q9F4F7 | 310,000 tested, 3.5% active | Biochemical Sfp PPTase activity, qHTS;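 note: the enzyme is Sfp with the accession as filed and its product quenches rhodamine fluorescence; potency is the fitted concentration of half-maximal effect; 0% = enzyme reaction without inhibitor and -100% = no enzyme wells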
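Compounds were incubated with enzyme (final 15 nM) for 15 min at room temperature before substrate addition started the reaction. Fluorescence at 525 nm excitation, 598 nm emission was recorded immediately and after 30 minutes.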
CCT chaperon mod: cytosolic chaperonin activity modulation; purified chaperonin ATPase assay, HTRF ADP detection, 30 min; activity change, % (no concentration beside the values), hits read low; 360,000 tested, 0.3% active; in the data active = activity change below about -30%
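TRiC (40 or 20 nM final, by batch activity) in 30 mM Tris pH 7.4, 100 mM KCl, 5 mM MgCl2, 1 mM DTT was treated with compound at 76 uM single dose, then 10 uM ATP, 30 min at 37 °C. ADP was read by HTRF Transcreener.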
Active calls of the source: *; ? = inconclusive; · = no result shown; [ ] = remark or other dose. Unless noted, calls come from the whole dose curve; as a rule, active = well fitted curve in the direction sought with a large enough effect; inconclusive = small, poorly fitted or top-dose-only effect, or another doubt; inactive = no such curve, though single readings can be large; an effect the other way counts as inactive or inconclusive. Unless noted, % is set by controls: 0 for no effect and ±100 for the full control effect.

SMILES | G9a inh | VDR inh | PLK1 PBD inh | MmCpn inh | Sfp inh | CCT chaperon mod
Cc1ccc2c(c1)N(C(=O)N1CCC(C(=O)NCc3ccccc3F)CC1)CC(C)O2 (configuration not stated) | -26%[59 µM] | 14% | · | · | · | ·
Cc1ccc(NCc2nnc(SCC(N)=O)n2CC2CCCO2)c(C)c1 (configuration not stated) | 20%[59 µM] | -12% | 30µM* | -1% | 13% | -1
Cc1cc(N2CCC(C)CC2)nc2ccc(NC(=O)CCC(=O)N3CCN(c4ccccc4F)CC3)cc12 | -2%[59 µM] | -25% | · | · | · | ·
Fc1ccc(N2CCN(Cc3cn[nH]c3-c3ccccc3)CC2)cc1 | 71µM* | -2% | -1% | 0% | -27% | -1
CN(C)C(CNC(=O)c1ccc(Br)cc1)c1ccco1 (configuration not stated) | 4% | -4% | 0% | 2% | 10% | 0
Cc1ccc(NC(=O)CN(C)S(=O)(=O)c2ccc3c(c2)n(C)c(=O)c(=O)n3C)cc1F | 9%[59 µM] | -20% | · | · | · | ·
CCOc1ccc(NC(=O)Cn2nnc(-c3nc(-c4ccncc4)no3)c2N)cc1 | -21%[59 µM] | -3% | · | · | · | ·
CC(=O)c1ccc(NC(=O)C(C)n2nc(-c3ccccc3)ccc2=O)cc1 (configuration not stated) | 8%[59 µM] | -5% | · | · | · | ·
O=C(c1ccco1)N1CCC2(CCN(Cc3nccs3)CC2)CC1 | 1%[12.7 µM] | -1% | · | · | 21% | ·
O=C(COc1ccc(Br)cc1)Nc1nnc(-c2cccnc2)s1 | 26% | ? | 30µM* | 0% | -4% | -1
CCn1ccnc1CN(C)C(=O)CC1C(=O)NCCN1Cc1c(F)cccc1Cl (configuration not stated) | ? | -3% | -4% | 3% | -1% | 2
CCOc1ccc(-n2nc3ccc(NC(=O)c4ccc(-c5cccc(Cl)c5)o4)cc3n2)cc1 | -73%[59 µM] | -18% | · | · | · | ·
C/C=C\C(=O)Nc1cccc(C2=NOC3(C2)C[C@H](C(N)=O)N(C(=O)/C=C/CC)C3)c1 (some centres not stated) | 10%[59 µM] | 7% | 7% | 1% | 3% | 0
COc1ccc(CC(CC(=O)O)C(=O)NCc2ccccc2)cc1 (configuration not stated) | 56µM* | -6% | -15% | 0% | 5% | 0
CCC1(C)N=C(c2ccc3c(c2)OCO3)CC(c2ccccc2O)N1 (configuration not stated) | ? | 4% | 27µM* | -5% | 2% | -1
Cc1ccn2c(=O)cc(COc3ccc(NC(=O)C(C)(C)C)cc3)nc2c1 | 10%[59 µM] | -4% | · | · | · | ·
COc1ccc2c(c1)c[n+](C)c1c3cc(OC)c(OC)cc3ccc21 | · | · | 12µM* | · | · | 0
Cc1ccc(CCNC(=O)c2cc3cc4cc(C)ccc4nc3s2)cc1 | 4%[59 µM] | 6% | · | · | · | ·
O=C(CSc1ncn(-c2ccccc2)n1)Nc1ccc(Br)cn1 | 3.2µM* | 1% | 0% | -2% | -25% | 4
COc1ccc(-n2c(-c3ccccc3)cc3c2CCCC3=O)cc1 | 13µM* | -20% | -6% | -3% | -3% | 1
CCCCCCCC[n+]1c(C)n(-c2ccccc2)c2ccc(NC(C)=O)cc21 | 40µM* | 21% | -4% | 0% | -12% | 1
Cc1cc(-c2n[nH]c(=S)n2/N=C/C(Cl)=C/c2ccccc2)n[nH]1 | 1.6µM* | ? | ? | 1% | 50µM* | -1
CCCn1c(N)c(C(=S)NC(=O)C2CC2)c(=O)n(C)c1=O | 52%[59 µM] | ? | -9% | 2% | 50µM* | -4
N=C1/C(=C\c2ccc(SCc3ccccc3)o2)C(=O)N=C2SC=NN12 | 50µM* | ? | -18% | 0% | 5% | 0
COc1ccc(/C=C2\SC(=S)N(CCC(=O)Nc3ccccc3C(=O)O)C2=O)cc1 | 71µM* | 2% | ? | -3% | 2% | -2
SMILES | G9a inh | VDR inh | PLK1 PBD inh | MmCpn inh | Sfp inh | CCT chaperon mod
O=C(CSc1ncccn1)Nc1ccc2[nH]c(=O)[nH]c2c1 | 14µM* | -22% | -7% | 0% | · | -1
Cc1ccc(S(=O)(=O)N2CCC(c3ccncc3)CC2)c(C)c1 | -6%[59 µM] | 1% | · | · | · | ·
COCCn1c(C)cc(O)c(C(c2ccc(F)cc2)N2CCN(c3ccccc3)CC2)c1=O (configuration not stated) | ? | 4% | · | · | · | ·
CCOC(=O)OCC1OC(C#CC(C)(C)C)C=CC1OC(=O)OCC (configuration not stated) | · | · | · | · | 30% | ·
Cn1c(=O)c2cc(S(=O)(=O)NC(C(=O)N3CCCCCC3)c3ccccc3)ccc2n(C)c1=O (configuration not stated) | 45µM* | 2% | -3% | 0% | -4% | 0
O=C(c1cc(-c2ccc(Br)cc2)n[nH]1)N1CCN(S(=O)(=O)c2ccc(Br)s2)CC1 | 10%[59 µM] | 8% | · | · | · | ·
COC(=O)NCc1c(C)nn(-c2ccccc2)c1-n1cccc1 | 0%[59 µM] | -7% | · | · | · | ·
COc1ccc(C)c2sc(N(Cc3cccnc3)C(=O)c3cccs3)nc12 | 7%[59 µM] | 15% | · | · | · | ·
CCOC(=O)NC1(NC(C)C)Oc2ccccc2O1 | 10µM* | -7% | ? | 0% | ? | -1
CCOC(=O)c1cccc(NS(=O)(=O)c2ccc(-c3cnc(C4CC4)o3)cc2)c1 | -2%[12.7 µM] | 8% | · | · | · | ·
CCOC(=O)N1CCN(C(=O)COC(=O)C2CCN(S(=O)(=O)c3c(Cl)cccc3Cl)CC2)CC1 | 50µM* | -10% | -6% | 1% | · | 0
C=CCSc1nc(-c2ccccc2)c(C#N)c(=O)[nH]1 | -36%[2.33 µM] | 1% | -8% | -4% | 5% | 0
CC(C)c1ccc(N2C(=O)CC(NNC(=O)c3cccnc3)C2=O)cc1 (configuration not stated) | 56µM* | 9% | -1% | 3% | 4% | 2
COc1ccc2c(c1)c1c(c(=O)n(CCc3ccccc3)c(=O)n1Cc1ccccc1)n2C | 3%[59 µM] | -3% | · | · | · | ·
COc1ccc(F)cc1S(=O)(=O)Nc1cc2c3c(c1)CCN3C(=O)CC2 | 45µM* | 2% | -3% | 1% | · | 1
CCOC(=O)c1cnc(-n2[nH]c(C)cc2=O)[nH]c1=O | ? | 5% | -6% | -7% | 12% | 2
Cc1cc2c(c(=O)n1Cc1cccnc1)C(c1ccccc1)C(C#N)=C(N)O2 (configuration not stated) | -4%[2.33 µM] | 18% | -5% | 0% | -25% | -3
Nc1nc(SCn2nnc3ccccc3c2=O)n[nH]1 | 50µM* | -17% | -19% | 0% | -17% | -1
COCc1c(C(=O)OC)nnn1-c1ccc(C(F)(F)F)cc1[N+](=O)[O-] | 11%[12.7 µM] | -1% | 27µM* | -1% | 26% | -1
